# Assay results as given in PubChem BioAssay (NCI).
# The panel holds about 83,000 compounds, 20% with a hit somewhere; the sample as a whole holds those more often.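 48-hour exposure, single concentration, 96-well plates; percent growth endpoint where 0 means no net growth. Active: below 10.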 Activity calls are given as the source filed them.
# Tested on: SK-MEL-5 melanoma
# Test: NCI-60 one-dose screen, 48 h (100 = growth as untreated, 0 = no growth, -100 = all killed)
# Details: 10 µM unless noted
# Method: Growth inhibition of the SK-MEL-5 human tumor cell line is measured as a screen for anti-cancer activity. Cells are grown in 96 well plates and exposed to the test compound for 48 hours. Compounds are tested at a single concentration, which is 10^-5 M for most compounds. The reported endpoint is percent growth (GI% or GIPRCNT), where numbers from 0 - 100% represent growth inhibition, and numbers from -100% - 0 represent cell death. For example, a value of 40 represents 60% growth inhibition. A value of 0 means no net growth occurred over the course of the experiment. A value of -40 indicates 40% of cells at the beginning of the experiment died by the end of the experiment. A value of -100 means all cells are dead at the end of the experiment.
# NCI-60 Human Tumor Cell Lines Screen was performed using the standard one-dose NCI protocol, which is described in more detail at https://dtp.cancer.gov/discovery_development/nci-60/default.htm.
# Compounds with GIPRCNT values below 10 were considered active. Activity score was based on GIPRCNT using the following formula: […]
# Score is 0 for GIPRCNT values of 100 or above, 50 for GIPRCNT values of 0, and 100 for GIPRCNT values of -100.
row,Compound,growth
1,Cc1onc(-c2ccccc2Cl)c1C(=O)Cl,106% (inactive)
2,O=Cc1ccc(F)cc1,99.8% (inactive)
3,C#CC(O)c1ccccc1 (stereo not given),97.8% (inactive)
4,NC(=O)NCCO,98% (inactive)
5,COc1ccc(Br)c2c1C(=O)CC2,109% (inactive)
6,CC(=O)NNC(=S)/N=C\C(C(=O)c1ccccc1)=C(/O)c1ccccc1,101% (inactive)
7,CCOC(OCC)C(=O)c1ccccc1,96.1% (inactive)
8,O=C(NCc1ccccc1)/C(=C/c1ccccc1)NC(=O)c1ccccc1,97.5% (inactive)
9,Cc1ccc2nc(N)nnc2c1,108% (inactive)
10,COc1cc(C(=O)N2CCN(c3ccccc3)CC2)c2ccccc2n1,16.8% (inactive)
11,CC(C)OCC(CCl)OC(=O)Nc1ccccc1 (stereo not given),101% (inactive)
12,COc1cc2c(c(OC)c1OC)-c1ccc(SC)c(=O)cc1[C@@H](NC1OC(CO)C(O)C(O)C1O)CC2 (stereo not given in full),-18.3% (active)
13,C=C(c1ccc(N(C)C)cc1)c1ccc(N(C)C)cc1,-0.97% (active)
14,O=[N+]([O-])c1c(O)c(CNCCCO)cc(CNCCCO)c1O,119% (inactive)
15,C=C1C(=O)C2CCN1CC2,104% (inactive)
16,CC(=O)c1cc(O)ccc1O,113% (inactive)
17,CCCc1cccc(CCC)c1NC(=O)Nc1cc(Cl)cc(Cl)c1,94.3% (inactive)
18,O=C(Nc1cccc(Cl)c1)c1ccc(Cl)cc1Cl,96.1% (inactive)
19,CC1(C)C2CCC1(C)C1(C2)OCCS1 (stereo not given),93.8% (inactive)
20,O=C(c1ccc(Cl)cc1)N1CCCCC1,100% (inactive)

row,Compound,growth
1,C[n+]1c(/C=C\C=C\N2CCCCC2)sc2ccccc21,-59.7% (active)
2,CCCC(=O)c1cccs1,105% (inactive)
3,Oc1cccc(CNC2CCCCC2)c1,103% (inactive)
4,CC(C)(C)[Si](C)(C)OCC1OC(n2cnc3c(N)ncnc32)CC1OS(C)(=O)=O (stereo not given),98.5% (inactive)
5,CCOC(=O)c1ccc(Nc2sc(C(=O)c3ccc(Br)cc3)c(N)c2C#N)cc1,12.6% (inactive)
6,CCCCNC(=O)c1ccc(OCC)cc1,103% (inactive)
7,CCOC(=O)c1cc(C)[nH]c(=O)c1C#N,107% (inactive)
8,CCCNS(=O)(=O)c1ccc(Cl)cc1,105% (inactive)
9,Cc1ccc(S(=O)(=O)Oc2ccc3sc4c(CO)ccc(NCCN(C)C)c4c(=O)c3c2)cc1,-94.3% [100 µM] (active)
10,CC(C)N(CCCC#N)C(C)C,103% (inactive)
11,C=CCOc1ccc(Cl)cc1Cl,108% (inactive)
12,c1ccc(-c2ccc3ccccc3c2)cc1,96.4% (inactive)
13,Cc1c(Cl)cccc1NC(=S)NC(=O)c1ccccc1,90.1% (inactive)
14,C=CCC(O)C=C (stereo not given),102% (inactive)
15,Cc1cccc(C)c1NC(=S)/N=C\c1c(O)[nH]c(=O)[nH]c1=O,96.3% (inactive)
16,COC1CC(OC(=O)c2ccc([N+](=O)[O-])cc2)C(COC(=O)c2ccc([N+](=O)[O-])cc2)O1 (stereo not given),95.7% (inactive)
17,C=CCC(OC(C)=O)c1ccc(OC)c(OC)c1 (stereo not given),119% (inactive)
18,CCOc1ccc(C(=O)NCC(C)C)cc1,101% (inactive)
19,CCNC(=O)OCCc1c2ccccc2nc2ccccc12,104% (inactive)
20,N#CC1(O)CCCCC1,106% (inactive)
